According to PubChem BioAssay (EPA / NIEHS):
Activity calls are given as the source filed them. How the source made its calls: active means hit-call score of the fitted dose curve at least 0.9, where 1 is the maximum; inactive means score below 0.9.

experiment: BSK_BT_PBMCCytotoxicity: PBMC Cytotoxicity Assessment in the BioMAP Diversity Plus: BT Assay (AID 2284225); conditions: primary human B cells with PBMC;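 further: PBMC viability measured by Alamar Blue dye reduction fluorescence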
Summary of the method: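 Viability by Alamar Blue reduction (6 h, ex/em 546/580 nm) after 90 h culture of SEB/TSST-1-activated PBMC (20 ng/mL each) given compound 1 h before activation. DMSO served as baseline for curve fitting.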

Row | SMILES | outcome | AC50
1 | CCn1c2ccccc2c2cc(N)ccc21 | inactive | 
2 | CCCCCCCCCCCCCCCCCC(=O)OCC(CC)CCCC (stereo unspecified) | inactive | 
3 | CCCCC(CC)COCCC#N (stereo unspecified) | inactive | 
4 | CC(=O)Nc1ccccc1O | inactive | 
5 | O=C(O)c1cn(-c2ccc(F)cc2)c2cc(N3CCNCC3)c(F)cc2c1=O | inactive | 
6 | O=P(c1ccccc1)(c1ccccc1)c1ccccc1 | inactive | 
7 | CCCCC(CC)COC(=O)/C=C\C(=O)OCC(CC)CCCC (stereo unspecified) |  | 36.1 µM (active)
8 | O=C(O)c1cn(C2CC2)c2cc(N3CCNCC3)c(F)cc2c1=O | inactive | 
9 | CC(C)(COC(=O)c1ccccc1)COC(=O)c1ccccc1 | inactive | 
10 | Cc1ccc2n[nH]nc2c1 | inactive | 
11 | O=C1CCCCCCCCCCCCCCO1 |  | 36.8 µM (active)
12 | CC1CCC(C(C)CS)CC1S (stereo unspecified) | inactive | 
13 | CC1COc2ccccc2N1C(=O)C(Cl)Cl (stereo unspecified) |  | 12.4 µM (active)
14 | CCCCCCCCC=O | inactive | 
15 | O=C1OC2(c3cc(Br)c(O)c(Br)c3Oc3c2cc(Br)c(O)c3Br)c2c(Cl)c(Cl)c(Cl)c(Cl)c21 | inactive | 
16 | BrC1CCC(Br)C(Br)CCC(Br)C(Br)CCC1Br (stereo unspecified) |  | 32.4 µM (active)
